# Sampled rows, rich in hits. Any-hit rate of the full collection: about 21%.
# IL-1B inflam inh: blocks inflammasome-driven IL-1 beta release; THP-1 LPS/ATP IL-1B secretion, AlphaLISA, 16 h; stronger effect = lower value; 360,000 tested, 4.7% active; activity change, % at 57.5 µM; in the data active = activity change below about -50%; inconclusive = mostly about -30% to -49%
#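 Secreted IL-1B measured by AlphaLISA bead assay after 16 h compound exposure of THP-1 cells; compounds (final up to 57.5 uM) added 1 h before LPS (250 ng/mL) and ATP (1.25 mM) stimulation; lower signal means less secretion.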
# ClpP mod: qHTS Assay for Activators of ClpP. ATP-dependent Clp protease proteolytic subunit (Bacillus subtilis (strain 168)), P80244. purified B. subtilis ClpP, FRET peptide cleavage, 20 min. Potency, µM (doses to about 57.5 µM). 340,000 tested, 1.9% active; active = well fitted falling curve with a large enough effect; inconclusive = small, poorly fitted or top-dose-only effect; inactive = no such curve, though single readings can be large or run the other way; also: the source files actives as falling curves though it sought activators and does not explain the sign; nearly all actives have a fitted effect of over 65% in size
# Target sequence (P80244 whole entry, looked up): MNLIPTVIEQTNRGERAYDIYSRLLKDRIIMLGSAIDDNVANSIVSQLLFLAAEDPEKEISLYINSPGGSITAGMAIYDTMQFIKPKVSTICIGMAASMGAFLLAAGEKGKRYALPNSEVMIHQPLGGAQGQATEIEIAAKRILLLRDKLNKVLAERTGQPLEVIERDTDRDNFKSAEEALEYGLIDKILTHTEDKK
#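 FRET quenching reversal measured ClpP activation: 10 microg/mL B. subtilis ClpP at pH 8 with the FRET-FV decapeptide, read at 430 nm after 320 nm excitation. The 20-min minus 0-min signal was scaled between DMSO/no-enzyme wells and ADEP (5.8 microM final).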
# D3 ag: agonists of human D3 dopamine receptor; P35462; D3R DiscoveRx beta-arrestin cells, luminescence, 90 min; max activation, %; 410,000 tested, 0.58% active; AID 652048; in the data active = max activation above about 30%
# Target sequence (P35462 whole entry, looked up): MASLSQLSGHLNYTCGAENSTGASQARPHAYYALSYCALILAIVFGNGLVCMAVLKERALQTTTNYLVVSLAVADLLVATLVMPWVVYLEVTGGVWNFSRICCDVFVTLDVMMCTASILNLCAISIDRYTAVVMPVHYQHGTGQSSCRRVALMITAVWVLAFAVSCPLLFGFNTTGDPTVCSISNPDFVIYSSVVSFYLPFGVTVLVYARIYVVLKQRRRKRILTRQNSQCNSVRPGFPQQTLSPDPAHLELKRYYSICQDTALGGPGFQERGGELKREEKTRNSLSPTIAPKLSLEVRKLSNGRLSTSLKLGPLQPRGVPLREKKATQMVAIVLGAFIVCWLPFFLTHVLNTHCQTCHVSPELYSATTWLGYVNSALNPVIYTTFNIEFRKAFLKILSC
#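 Cells at 1500/well, incubated overnight, then treated with pinned compounds (dopamine as control) for 90 min at 37 degrees C. DiscoveRx reagent added for 30 - 60 minutes at room temperature; luminescence read.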
# DRD3 antagonist: blocks the human D3 dopamine receptor. P35462. D3R cells, DiscoveRx beta-arrestin luminescence, antagonist mode; stronger effect = lower value. max response, negative = inhibition, %. 360,000 tested, 2.5% active; in the data active = max response below about -50%; inconclusive = no clear call, values can overlap the other calls
#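 Cells plated overnight at 1500 cells/well, then exposed to library compounds with dopamine controls for 90 minutes at 37 degrees C. DiscoveRx reagent added for 30–60 minutes at room temperature; luminescence read, quantitative HTS format.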
# TDP1 cell noCPT: qHTS for Inhibitors of human tyrosyl-DNA phosphodiesterase 1 (TDP1): qHTS in cells in absence of CPT; Potency, µM (top dose mostly 46.2 µM), hits mostly inhibitors; 420,000 tested, 15% active; DT40 Tdp1-/- hTDP1 cells, no CPT, ATP luminescence, 48 h; also: nearly all actives have a fitted effect of over 55% in size
#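 DT40 Tdp1-/-;hTDP1 cells, no CPT (DMSO vehicle only), 400 cells/well; compounds pin-transferred; ≥48 hr, 37 °C; CellTiter-Glo 30 min RT dark, luminescence read.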
# DT40 TDP1 CPT: DT40-hTDP1 cell growth loss with CPT; chicken DT40 Tdp1-/-;hTDP1 cells + 20 nM CPT, ATP luminescence, 48 h; Potency, µM (highest dose often 46.2 µM), hits mostly inhibitors; 420,000 tested, 12% active; AID 686979; also: nearly all actives have a fitted effect of over 55% in size
#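 Chicken DT40 Tdp1-/- cells complemented with human TDP1, 400 cells/well, exposed to compounds plus 20 nM camptothecin for at least 48 h at 37 C; viability read as ATP content by CellTiter-Glo luminescence.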
# Numbers stand for hits; . = inactive; ? = inconclusive; / = no result shown. Unless noted, calls follow the shape of the dose curve; as a rule, active = well fitted inhibition curve with a large enough effect; inconclusive = small, poorly fitted or top-dose-only effect; inactive = flat fitted curve, though single readings scatter.
SMILES,IL-1B inflam inh,ClpP mod,D3 ag,DRD3 antagonist,TDP1 cell noCPT,DT40 TDP1 CPT
COc1ccccc1CN1CC[C@@]2(CCCN(C(=O)c3ccco3)C2)C1,/,/,/,/,.,?
Cc1ccccc1C(C(=O)NC1CCCCC1)N(C(=O)c1ccccn1)c1cccnc1 (configuration not stated),.,.,.,.,.,.
C/C(CCc1oc2c(Br)cc(Br)cc2c1-c1ccc(C)o1)=N\O,.,.,.,.,18µM,16µM
Cc1ccc(NC(=O)N2CCN(Cc3nc4ccc(C)cc4o3)CC2)cc1,/,.,.,/,.,.
CCc1nn(CC(=O)N2CCN(c3cccc(Cl)c3)CC2)c(=O)c2cc3sccc3n12,/,.,.,/,.,.
COc1cc(C(=O)NCCSc2c(C)[nH]c3ccccc23)cc(OC)c1OC,/,.,.,/,14.6µM,?
O=C(CN1C(=O)C2CC=CCC2C1=O)NCC(=O)Nc1ccc(F)c(F)c1 (configuration not stated),.,.,.,.,.,.
CC(=O)/C=C/c1ccccc1O,.,.,.,.,?,.
COc1ccc(CNC(=O)CSCc2cnn(-c3ccccc3)c2-n2cccc2)cc1,.,.,.,.,23µM,.
COCCCn1c(=N)c(C(=O)NCc2cccnc2)cc2c(=O)n3cc(C)ccc3nc21,/,.,.,/,.,.
C[N+]1(C)CCc2cc3c(cc2[C@@H]1[C@@H]1C(=O)Oc2c1ccc1c2OCO1)OCO3,/,/,/,/,.,.
COc1ccc(COC(=O)C2=C(C)NC(=O)NC2c2cccc(OC)c2OC)cc1 (configuration not stated),.,.,.,.,.,.
CCOc1ccc(NS(=O)(=O)c2ccc(C(=O)N3CCCCC3)cc2)cc1,.,.,.,.,13µM,15µM
Cc1ccc(S(=O)(=O)N2CCN(CC(=O)Nc3ccc(N4CCOCC4)cc3)CC2)cc1C,.,.,.,-93,.,.
CC1Sc2ccc(C(=O)NCc3ccccn3)cc2NC1=O (configuration not stated),.,.,.,.,0.65µM,0.82µM
Cc1ccccc1Nc1nc(N)nc(COC(=O)CCNS(=O)(=O)c2ccccc2)n1,.,.,.,.,.,.
CCN(CC)CCNC(=O)C1(O)c2cc(Br)ccc2NC(=O)N1c1c(F)cccc1F (configuration not stated),.,.,.,.,.,.
CCOC(=O)N1CCN(Cc2nc3cc(NC(=O)c4ccccc4Cl)ccc3n2C(C)C)CC1,/,.,.,/,1.5µM,1.5µM
COC(=O)CCCCCCCC(=O)Nc1nnc(C(F)(F)F)s1,.,.,.,.,.,.
COc1ccc(-c2cc3c(=O)n(CC(=O)NCCCN4CCC(Cc5ccccc5)CC4)ncn3n2)cc1,.,.,.,-100.9,?,?
Cc1ccc(-c2nn(-c3ccc(F)cc3)cc2C(=O)N2CCN(C3CCS(=O)(=O)C3)CC2)cc1 (configuration not stated),.,.,.,.,.,.
COc1ccc(OC)c(/C=N/NC(=O)c2ccncc2)c1,.,.,.,.,.,.
COc1ccccc1CNc1nc(-c2ccco2)nn1S(C)(=O)=O,/,.,.,/,?,?
CCOC(=O)c1cccc(NC(=O)CCCn2c(C)c3cnn(-c4ccccc4)c(=O)c3c2C)c1,/,.,.,/,16µM,18µM
COC(=O)[C@]12CCCCC=C1N(CCC1=CCCCC1)C(=O)[C@H](CC(=O)N1CCN(C(=O)c3ccco3)CC1)C2,.,.,.,.,26µM,?
SMILES,IL-1B inflam inh,ClpP mod,D3 ag,DRD3 antagonist,TDP1 cell noCPT,DT40 TDP1 CPT
Cc1[nH]c2ccccc2c1/C=N/Nc1nc(Nc2ccccc2)nc(N2CCOCC2)n1,-80,.,.,.,6.5µM,8.2µM
Cc1ncoc1C(=O)N1CCCC(CCC(=O)NCc2ccccc2F)C1 (configuration not stated),.,/,.,.,21µM,?
O=C(CCCC(=O)c1ccc(F)cc1)c1ccc(F)cc1,.,.,.,.,.,.
O=C(c1ccc(CNS(=O)(=O)c2ccc(Br)cc2)cc1)N1CCCCCC1,.,.,.,.,?,23.1µM
CCCNC(=O)Cn1sc2nc(C)cc(C)c2c1=O,?,.,.,.,4.1µM,3.7µM
O=C(CCN1CCN(c2ccccc2F)CC1)Nc1ccc(F)cc1,.,.,.,-73,?,.
COc1ccccc1NS(=O)(=O)c1ccc(Cl)c(NC(=S)NC(=O)C2CCCC2)c1,.,.,.,.,29µM,23µM
O=C(NC1=NCCS1)c1ccccc1OCc1ccccc1Cl,.,.,.,.,?,.
C=CCOC(=O)C1=C[C@H](c2cn(C(C)=O)c3ccccc23)C[C@H](OCc2ccc(CO)cc2)O1,.,.,.,.,21µM,?
COc1ccc(C(=O)Nc2cccc(-c3nnc(-c4ccco4)o3)c2)cc1,.,.,.,.,16µM,18µM
CCNC(=O)NCc1cccc(Cl)c1,/,/,.,/,.,.
Cc1occc1C(=O)N(C)Cc1nc(-c2ccccc2)no1,.,/,.,.,?,?
Cc1cccc(NC(=O)C(=O)NCC(c2cccnc2)N2CCc3ccccc32)c1C (configuration not stated),/,.,.,/,23µM,18µM
COc1ccc([C@H]2[C@H](C(=O)C(C)(C)C)N3N=Cc4ccccc4C3[C@]23N=C(c2ccccc2)OC3=O)cc1OC (some centres not stated),.,.,.,.,?,.
COc1ccccc1NS(=O)(=O)c1cc(C(=O)NCc2ccco2)ccc1C,-63,.,.,.,.,.
CCN1CCCc2cc(CN(CCN3CCOCC3)C(=S)Nc3cc(F)cc(F)c3)ccc21,.,.,.,.,21µM,?
CC(=O)n1cc([C@H]2C=C(C(=O)N3CCN(Cc4ccc5c(c4)OCO5)CC3)O[C@@H](OCCCCO)C2)c2ccccc21,.,.,.,.,?,16µM
N#CC1=C(N)Oc2c(ccc3ccccc23)C1c1cccs1 (configuration not stated),.,.,.,.,0.63µM,0.56µM
COc1ccc(NC(=O)Cn2nnc(C(=O)NCc3cccs3)c2N)cc1OC,.,.,.,.,.,.
COc1ccc(N(C(=O)C2COc3ccccc3O2)C(C(=O)NC2CCCCC2)c2ccccc2)cc1OC (configuration not stated),.,.,.,.,?,?
CCOC(=O)c1c(CSc2ccsc2)n(C)c2cc(Br)c(O)c(CN(C)C)c12,-53,.,.,.,23µM,18µM
C=CCn1nc([N+](=O)[O-])nc1Sc1cccc2cccnc12,-98.8,.,.,.,4.11µM,5.17µM

# Compound activity (PubChem)
